High-throughput results as filed in PubChem BioAssay.
ELG1 genotoxic = genotoxicity induction in ELG1-luciferase HEK293T cells. hit rate 1.3% among 330,000. Potency, µM (highest dose often 46 µM), without a hit: at the top dose activity change, positive = activation, usual class: activators. HEK293T ELG1-luciferase reporter, luminescence, 16 h; further: % of control where 0% means no effect; nearly all actives have a fitted effect of over 60% in size
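Screening used a luciferase reporter fused to human ELG1 in HEK293T cells. Luminescence was read on a CCD plate imager after 16 hr exposure and 30 min ONE-Glo incubation.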
Rab9 promoter act = activators of Rab9 promoter; Potency, µM (highest dose often 9.22 µM), for the others: at the top dose activation, negative = inhibition, most hits filed as activators; hit rate 2.8% among 320,000; AID 485297; Huh7 Rab9 promoter-luciferase reporter, luminescence, 24 h; further: % of control where 0% means no effect; nearly all actives have a fitted effect of over 60% in size
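Promoter activation is measured as luciferase luminescence in Huh7 cells stably transfected with a Rab9 promoter–luciferase construct, following 24 h compound exposure at 37 °C and 10 min reagent incubation at ambient temperature.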
NPC1 promoter act = activators of NPC1 promoter; Huh7 NPC1 promoter luciferase reporter, 24 h; hit rate 2.4% among 320,000; Potency, µM (top dose mostly 9.22 µM), for the others: at the highest dose activation, usual class: activators; further: % of control where 0% means no effect; nearly all actives have a fitted effect of over 60% in size
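Cells: Huh7 expressing luciferase under the NPC1 promoter, 1500/well. Seeded 2 h, compound added, incubated 24 h at 37 °C. Luciferase reagent, 10 min ambient, then luminescence.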
FLuc counter = inhibits or activates purified firefly luciferase, miR-21 counter-screen; Potency, µM (series often up to 57.5 µM), for the others: top-dose activity change, negative = inhibition, most hits filed as inhibitors; hit rate 6.9% among 360,000; purified FLuc, Km substrates, luminescence inhibition;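 further: plate controls were vehicle for no effect and reference inhibitor for full effect; nearly all actives have a fitted effect of over 55% in size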
Target sequence (P08659 whole entry, looked up): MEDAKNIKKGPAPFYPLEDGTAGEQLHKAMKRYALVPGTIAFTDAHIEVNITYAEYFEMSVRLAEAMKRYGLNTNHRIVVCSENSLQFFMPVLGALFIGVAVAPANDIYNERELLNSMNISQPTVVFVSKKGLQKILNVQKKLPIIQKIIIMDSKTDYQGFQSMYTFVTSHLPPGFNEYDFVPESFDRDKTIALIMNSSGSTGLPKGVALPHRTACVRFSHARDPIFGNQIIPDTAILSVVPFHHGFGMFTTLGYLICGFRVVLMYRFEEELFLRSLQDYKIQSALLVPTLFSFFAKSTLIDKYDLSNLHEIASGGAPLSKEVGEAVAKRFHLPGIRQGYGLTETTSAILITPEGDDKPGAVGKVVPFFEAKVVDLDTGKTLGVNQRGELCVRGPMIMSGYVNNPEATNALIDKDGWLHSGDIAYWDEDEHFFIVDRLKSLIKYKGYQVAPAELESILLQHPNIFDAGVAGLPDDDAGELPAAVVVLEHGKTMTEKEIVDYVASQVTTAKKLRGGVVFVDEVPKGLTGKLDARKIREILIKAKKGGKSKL
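Purified P. pyralis luciferase (10nM final) with 10uM D-luciferin and 10uM ATP (Km levels) in 50mM Tris acetate pH 7.5, 10mM Mg acetate, 0.01% Tween-20, 0.05% BSA; qHTS 6-point titration, ~60 µM downward; luminescence read.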
SMN2 splice up = increases expression of the SMN2 splice variant; hit rate 2.8% among 210,000; HEK293 SMN2-luciferase splicing reporter, luminescence, 30-36 h; Potency, µM (top dose mostly 46.1 µM), for the others: at the top dose activity change, positive = activation, actives largely listed as activators; further: % of control where 0% means no effect; nearly all actives have a fitted effect of over 55% in size
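HEK293 cells carry an SMN2 minigene-luciferase reporter in which exon 7 inclusion puts luciferase in frame. Cells were seeded at 2000 cells/well, attached for 10-12 hours, then exposed to compounds for 30-36 hours at 37C before ONE-Glo luminescence.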
The depositor's hits bear a star; u = inconclusive; x = no result given; [ ] = remark or other dose. Shown are actives, neighbours in structure and some others; about 7.4% of the full set was active somewhere. The call rests on the fitted dose curve; in most records, active means well fitted curve in the direction sought with a large enough effect; inconclusive means small, poorly fitted or top-dose-only effect, or another doubt; inactive means no such curve, though single readings can be large; an effect the other way counts as inactive or inconclusive. Potency means the concentration at half of the fitted maximal effect.

SMILES	ELG1 genotoxic	Rab9 promoter act	NPC1 promoter act	FLuc counter	SMN2 splice up
Cc1[nH]c2ccccc2c1C1N2CC3(C)CN1CC(C)(C2)C3=O (stereo not drawn)	x	x	x	0%	0%
O=C(N/N=C/c1ccc(OC2CSC2)cc1)c1ccccc1	u	2.2µM*	3.2µM*	2.4µM*	21%
CN(C)c1ccc(N=Nc2nc3ccccc3n2C)cc1	-14%	u	28%	0.019µM*	x
Cc1ccc(C)c(Nc2nnc(-c3ccc(C)c(S(=O)(=O)N4CCN(C)CC4)c3)c3ccccc23)c1	x	x	x	-14%	-8%
CSc1ccccc1OCc1cc(C(=O)NCc2ccc(C)s2)no1	2%	20%	20%	u	x
O=C(CCn1c(=O)c2ccccc2n(Cc2cccc(Cl)c2)c1=O)NCCc1ccccc1	x	x	x	0%	-5%
Cc1ccc(C(=O)Nn2cnc3ccccc3c2=O)cc1C	u	2.5µM*	3.2µM*	13µM*	x
O=C(Nc1c(C(=O)N2CCN(c3ccccc3)CC2)oc2ccccc12)c1ccco1	x	x	x	-8%	x
COC(=O)c1c(C)[nH]c(C(=O)/C=C/c2ccc(C)cc2)c1C	u	0%	1%	2.1µM*	x
COC(=O)NC(c1ccccc1)c1c[nH]c2ccccc12 (stereo not drawn)	x	x	x	x	0%
O=C(Nc1ccc(Cl)cc1)C1=Cc2ccccc2OC1	1.5µM*	0.56µM*	3.2µM*	1.9µM*	22µM*
NC(=O)c1cn(-c2ccccc2)nc1-c1cccnc1	-5%	-3%	3%	-3%	10%
O=C(Oc1ccc(/C=N/NC(=O)c2ccccn2)cc1)c1cccc(Br)c1	16µM*	3.5µM*	4µM*	-6%	x
COc1cccc(/C=C2\Oc3cc(OCC(=O)N4CCCC4)ccc3C2=O)c1OC	2%	-1%	-3%	9.5µM*	x
Cc1c(Cl)cccc1NC(=O)CSc1nc(=O)n(CCN2CCOCC2)c2c1CCC2	x	x	x	0%	x
Cc1ccn2c(Nc3ccccc3)c(-c3c[nH]c4ccccc34)nc2c1	x	x	x	-14%	11µM*
CCOC(=O)C1CCN(c2nc(N)c3c(N)nc(SCC(=O)O)cc3c2C#N)CC1	-1%	-1%	-4%	17µM*	x
Cc1cc(NC(=O)c2cccc(F)c2)no1	u	26%	26%	u	14%
CC(=O)N1CCCc2cc(S(=O)(=O)N3CCC(C(=O)NCc4cccc(C)c4)CC3)ccc21	x	x	x	-1%	x
O=C(N/N=C\c1ccoc1)c1ccco1	7%	9%	0%	-11%	x
Cc1nc(C)c(-c2ccc(SCC(=O)Nc3ccccc3)nn2)s1	-18%	-10%	1%	u	x
COc1ccc(/C=N/NS(C)(=O)=O)c(OC)c1	-3%	-3%	-8%	5%	-5%
CNC(=S)N/N=C/c1ccc(-c2ccc(Cl)c([N+](=O)[O-])c2)o1	0%	-3%	-3%	-10%	x
Cn1c(=O)cc(OCCCC(=O)NCc2ccco2)c2ccccc21	18µM*	-4%	-8%	-2%	10µM*
O=C(Nc1nc2ccccc2s1)c1cc2c(s1)-c1ccccc1OC2	13µM*	u	26%	-11%	-13%
SMILES	ELG1 genotoxic	Rab9 promoter act	NPC1 promoter act	FLuc counter	SMN2 splice up
Cn1c(N)c(C(=O)COC(=O)CCOc2ccc(C(C)(C)C)cc2)c(=O)n(C)c1=O	4%	8%	-3%	21µM*	9%
COc1ccccc1NC(=O)Nc1ccc2c(c1)nc(C)n2C	u	0.56µM*	0.63µM*	1.5µM*	13µM*
CC(C)c1ccc(OCC(=O)Nc2c(C(=O)c3ccc(F)cc3)oc3ccccc23)cc1	x	x	x	-5%	1%
Cc1cccc(OCCCn2c(=O)sc3ccccc32)c1	u	3.2µM*	6%	21µM*	-5%
COc1ccc(S(=O)(=O)N2CCCc3ccccc32)cc1OC	u	-6%	-2%	19µM*	x
COc1ccc(-c2cc(-c3ccccc3)n[nH]2)c(O)c1	8.2µM*	2.2µM*	u	6µM*	13µM*
CCc1ccc(-c2nn(CC(=O)NC3CCCC3)c3c2cnc2ccc(C)cc23)cc1	x	x	x	-2%	x
Cc1ccc(O)c(-n2nc3ccccc3n2)c1	u	3.2µM*	3.2µM*	2.7µM*	x
Cc1ccc2nc(NC(=O)CN3C(=O)C4CC=CCC4C3=O)sc2c1 (stereo not drawn)	1%	1%	-5%	11µM*	13%
CNc1cccc2c1C(=O)c1ccccc1C2=O	u	u	28%	9.5µM*	u
O=C(Nc1cnc2sccn2c1=O)c1ccccc1Cl	18µM*	u	1.6µM*	15µM*	23%
Cc1ccc(NC(=O)c2ccc(CSc3nnc(C)s3)cc2)c(C)c1	5%	u	u	13µM*	12%
COc1nc(-c2ccc(C)cc2)ccc1-c1noc(-c2ccccc2Br)n1	x	x	x	u	1%
COc1ccc(Cn2c(=O)n(Cc3ccco3)c(=O)c3oc4ccccc4c32)cc1	x	x	x	-5%	x
O=C1C2C3C=CC(CC3)C2C(=O)N1/N=C/c1ccc(O)cc1 (stereo not drawn)	u	26%	u	15µM*	2%
c1csc(CSc2nnc3sc4ccccc4n23)c1	u	3.2µM*	u	17µM*	14µM*
O=C(O)c1cccc2c1-c1ccccc1/C2=N\Nc1ccccc1	12%	u	3.2µM*	11µM*	x
c1ccc(Nc2ncnc3ccc(-c4cccnc4)cc23)cc1	x	x	x	x	-7%
CSc1ccc(-c2nc3cccc(C)n3c2Nc2ccc(Cl)cc2)cc1	x	x	x	2%	-30%
CCOC(=O)c1sc(NC(=O)c2ccco2)nc1-c1ccccc1	-10%	-6%	0%	0%	1%
O=C(O)CN(CCN(CC(=O)O)CC(=O)O)CC(=O)O.[Cu]	x	x	x	x	-5%[9.22 µM]
CC(C)(C)c1ccc(-c2nnc(-c3ccccc3NC(=O)c3cccc(C(F)(F)F)c3)o2)cc1	x	x	x	0%	1%
O=C(CSc1nc2c(oc3ccccc32)c(=O)n1Cc1ccco1)Nc1ccccc1Cl	x	x	x	2%	-3%
Cc1ccc(C2CCN(C(=S)Nc3cccc(C)c3)C2)cc1 (stereo not drawn)	4%	-7%	3%	u	x
CC(=O)c1cccc(NC(=O)COC(=O)c2ccc3c(c2)OCO3)c1	2%	-1%	1%	3%	x
SMILES	ELG1 genotoxic	Rab9 promoter act	NPC1 promoter act	FLuc counter	SMN2 splice up
COc1ccc(-c2noc(COc3ccc4c(c3)OCO4)n2)cc1	0%	2%	-4%	5%	2%
Cc1ccc(CNC(=O)C2CCCN(c3nc4c(C)cc(C)cc4s3)C2)cc1 (stereo not drawn)	x	x	x	-3%	17%
CCCc1[nH]n(-c2nc3ccccc3s2)c(=O)c1C=NCCN1CCOCC1	u	16%	18%	17µM*	41%
COC1=CC(=O)C(O)=C/C1=C\C=C\c1ccccc1	x	x	x	x	-20%
COCCN1CCN(C(=O)c2cc(COc3cc(C)ccc3C)on2)CC1	u	2.2µM*	u	13µM*	x
CC(=O)Nc1ccc2c(c1)nc(CCN1CCC(C)CC1)n2C	3%	10%	2%	-1%	3%
